Test results published in PubChem BioAssay AID1159580 (chemical genetic matrix, 2015).
Several values for one entry are separate records, joined by “and”; a condition that tells them apart may be missing. Equal values may be shown once. Out of some 5,500 compounds screened, about 2,000 (36%) were called active. About 18% were inconclusive and are not listed. No stated cut-off is given here; in the data, active means normalized growth mostly below about 0.91 (no sharp cut-off); inconclusive means no clear call, values can overlap the other calls; inactive means mostly above about 0.92. The list shows a part of the results.

Assay: chemical genetic growth profiling, strain panel (AID 1159580);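 further: tested at 20 µM; growth read once vehicle control cultures reached saturation at 30 °C; 1 = growth at the plate median or of vehicle wells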
Conditions: S. cerevisiae deletion strains, growth OD

Measured: normalized growth

COc1ccc(-c2oc3c(CC=C(C)C)c(O[C@@H]4O[C@H](CO)[C@@H](O)[C@H](O)[C@H]4O)cc(O)c3c(=O)c2O[C@@H]2O[C@@H](C)[C@H](O)[C@@H](O)[C@H]2O)cc1
inactive: locus YAL013W, strain DEP1, stronger effect = lower value 1.04 | locus YAL021C, strain ccr4, stronger effect = lower value 1.05 | locus YAL026C, strain drs2, stronger effect = lower value 1.05 | locus YAL030W, strain snc1, stronger effect = lower value 1.04 | locus YBL061C, strain skt5, stronger effect = lower value 1.03 | locus YBR009C, strain hhf1, stronger effect = lower value 1.03 | locus YBR023C, strain chs3, stronger effect = lower value 1.02 | locus YBR171W, strain sec66, stronger effect = lower value 1.06 | locus YBR229C, strain ROT2, stronger effect = lower value 1 | locus YBR231C, strain swc5, stronger effect = lower value 1.03 | locus YBR279W, strain paf1, stronger effect = lower value 1.03 | locus YCL011C, strain gbp2, stronger effect = lower value 1.03 | locus YCL016C, strain dcc1, stronger effect = lower value 1 | locus YCL029C, strain bik1, stronger effect = lower value 0.976 | locus YCL061C, strain MRC1, stronger effect = lower value 1.04 | locus YCL069W, strain vba3, stronger effect = lower value 1.02 | locus YCR088W, strain abp1, stronger effect = lower value 1.04 | locus YDL005C, strain med2, stronger effect = lower value 1.03 | locus YDL035C, strain GPR1, stronger effect = lower value 1 | locus YDL040C, strain nat1, stronger effect = lower value 1.02 | locus YDL074C, strain BRE1, stronger effect = lower value 0.988 | locus YDL101C, strain DUN1, stronger effect = lower value 0.989 | locus YDL185W, strain tfp1, stronger effect = lower value 0.955 | locus YDL192W, strain arf1, stronger effect = lower value 0.987 | locus YDR001C, strain nth1, stronger effect = lower value 1.04 | locus YDR069C, strain doa4, stronger effect = lower value 1.06 | locus YDR101C, strain arx1, stronger effect = lower value 0.975 | locus YDR137W, strain rgp1, stronger effect = lower value 1.07 | locus YDR150W, strain NUM1, stronger effect = lower value 1.01 | locus YDR159W, strain sac3, stronger effect = lower value 1.07 | locus YDR162C, strain NBP2, stronger effect = lower value 0.989 | locus YDR195W, strain ref2 1.05 | locus YDR297W, strain sur2, stronger effect = lower value 1.03 | locus YDR318W, strain mcm21, stronger effect = lower value 0.986 | locus YDR334W, strain swr1, stronger effect = lower value 1.04 | locus YDR335W, strain msn5, stronger effect = lower value 1.02 | locus YDR388W, stronger effect = lower value 0.99 | locus YDR392W, strain spt3, stronger effect = lower value 1 | locus YDR502C, strain sam2, stronger effect = lower value 0.989 | locus YEL003W, strain gim4, stronger effect = lower value 1.03 | locus YEL037C, strain rad23, stronger effect = lower value 1.03 | locus YEL061C, strain CIN8 (second series), stronger effect = lower value 1.04 | locus YEL061C, strain CIN8, stronger effect = lower value 0.993 | locus YER015W, strain faa2, stronger effect = lower value 1.02 | locus YER016W, strain bim1, stronger effect = lower value 1.03 | locus YER110C, stronger effect = lower value 0.966 | locus YER111C, strain swi4, stronger effect = lower value 1.05 | locus YER155C, strain BEM2 (second series), stronger effect = lower value 1.05 | locus YER155C, strain BEM2, stronger effect = lower value 1 | locus YER167W, strain BCK2, stronger effect = lower value 1.01 | locus YFR010W, strain ubp6, stronger effect = lower value 1.05 | locus YGL078C, strain dbp3, stronger effect = lower value 0.983 | locus YGL086W, strain mad1, stronger effect = lower value 0.975 | locus YGL167C, strain pmr1, stronger effect = lower value 1.02 | locus YGL173C, strain kem1, stronger effect = lower value 1.05 | locus YGL227W, strain vid30, stronger effect = lower value 1.04 | locus YGL240W, strain doc1, stronger effect = lower value 1.04 | locus YGL248W, strain PDE1, stronger effect = lower value 1.01 | locus YGL253W, strain hxk2, stronger effect = lower value 0.946 | locus YGR078C, strain PAC10, stronger effect = lower value 1 | locus YGR135W, strain pre9, stronger effect = lower value 1 | locus YGR252W, strain gcn5, stronger effect = lower value 1.06 | locus YHR013C, strain ard1, stronger effect = lower value 1.03 | locus YHR027C, strain rpn1, stronger effect = lower value 1.03 | locus YHR030C, strain SLT2, stronger effect = lower value 0.99 and 1.02 | locus YHR079C, strain IRE1 (second series), stronger effect = lower value 0.965 | locus YHR079C, strain IRE1, stronger effect = lower value 1.03 | locus YHR094C, strain hxt1, stronger effect = lower value 0.988 | locus YHR129C, strain ARP1, stronger effect = lower value 0.996 | locus YHR142W, strain chs7, stronger effect = lower value 1.01 | locus YHR200W, strain rpn10, stronger effect = lower value 0.997 | locus YIL066C, strain RNR3, stronger effect = lower value 1.02 | locus YIL073C, strain SPO22, stronger effect = lower value 0.924 | locus YIL125W, strain kgd1, stronger effect = lower value 0.985 | locus YIR030C, strain dcg1, stronger effect = lower value 0.983 | locus YJL092W, strain hpr5, stronger effect = lower value 1.04 | locus YJL095W, strain BCK1 (second series), stronger effect = lower value 1.03 | locus YJL095W, strain BCK1, stronger effect = lower value 0.975 and 1.02 | locus YJL115W, strain asf1, stronger effect = lower value 1.05 | locus YJL129C, strain trk1, stronger effect = lower value 1.02 | locus YJL134W, strain LCB3, stronger effect = lower value 1.01 | locus YJL154C, strain vps35, stronger effect = lower value 1.04 | locus YJL164C, strain tpk1, stronger effect = lower value 1.01 | locus YJL166W, strain qcr8, stronger effect = lower value 1.04 | locus YJL168C, strain set2, stronger effect = lower value 0.985 | locus YJL187C, strain SWE1 (second series), stronger effect = lower value 0.987 | locus YJL187C, strain SWE1, stronger effect = lower value 1.02 | locus YJR043C, strain POL32, stronger effect = lower value 1.04
active: locus YBR021W, strain FUR4, stronger effect = lower value 1.19 [resistant]
